Mtb UGM inh: Mtb UDP-galactopyranose mutase inhibition | P9WIQ1 | 320,000 compounds, 0.06% hits | inhibition, % at 10 µM | purified UGM, fluorescence polarization probe displacement | AID 504406; in the data active = inhibition above about 10%, passing the limit was not always enough
GDH-TPI counter-1: counter-screen for M. tuberculosis FBA inhibitors: GDH-TPI coupled enzymes; GDH-TPI coupled enzyme counterscreen, NADH absorbance; inhibition, % at 4.8 µM; 360,000 compounds, 1.2% hits; AID 588335; in the data active = inhibition above about 30%
Mtb bLac sens: beta-lactam sensitization of Mtb H37Rv; M. tuberculosis H37Rv growth with meropenem, percent inhibition; inhibition, % at 25 µM; 330,000 compounds, 0.27% hits; call rule not given here;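 note: growth measured after seven days incubation then overnight dye step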
Mtb FBA inh: inhibits M. tuberculosis FBA enzyme. P9WQA3. purified M. tuberculosis FBA, fluorescence read-out. inhibition, % at 1 µM. 360,000 compounds, 2.3% hits
Rv3671c protease: inhibitors of M. tuberculosis serine protease Rv3671c; 320,000 compounds, 0.048% hits; inhibition, % at 5.96 µM; AID 2606; in the data active = inhibition above about 38%;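 note: extracellular domain of Rv3671c used as enzyme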
RecA intein inh: inhibitors of M. tuberculosis RecA intein splicing; P9WHJ3; cell-free RecA intein splicing, fluorescence; inhibition, % (no concentration beside the values); 290,000 compounds, 0.75% hits; in the data active = inhibition above about 30%
Mtb FBA inh conf: Mtb FBA inhibition, confirmed; shares compounds with Mtb FBA inh; purified M. tuberculosis FBA, fluorescence read-out; inhibition, % at 1 µM; 5,600 compounds, 78% hits; AID 651616
GDH-TPI counter-2: inhibits GDH-TPI coupling enzymes, flagging Mtb FBA hits; shares compounds with Mtb FBA inh; GDH-TPI coupled enzyme counterscreen, fluorescence; inhibition, % at 1 µM; 5,600 compounds, 81% hits; in the data active = inhibition above about 10%
Hits are given with their value. A selection: hits, their analogues and other compounds. The true share with any hit is near 4%. Cut-off read from the data, not from the text of the source, unless noted: active = inhibition above about 27%; inactive = the rest.

What do the screens show for `N#Cc1c(Cl)nc(Cl)c2c1CCN(Cc1ccccc1)C2`?
Mtb UGM inh: inactive; GDH-TPI counter-1: inactive; Mtb bLac sens: inactive; Mtb FBA inh: 92.6; Rv3671c protease: inactive; RecA intein inh: inactive; Mtb FBA inh conf: active; GDH-TPI counter-2: active

Results for COCCCn1c(SCC(=O)NC2CCCCC2)nc2ccccc2c1=O ?
Mtb UGM inh: inactive; GDH-TPI counter-1: inactive; Mtb bLac sens: inactive; Mtb FBA inh: inactive; Rv3671c protease: inactive; RecA intein inh: inactive

What do the screens show for `CC(=O)Nc1ccc2c(CSc3nncs3)cc(=O)oc2c1`?
Mtb UGM inh: inactive; GDH-TPI counter-1: inactive; Mtb bLac sens: inactive; Mtb FBA inh: inactive; Rv3671c protease: inactive; RecA intein inh: inactive

What do the screens show for `COc1ccc2[nH]c3c(=O)n(N)c(=O)[nH]c3c2c1`?
Mtb UGM inh: inactive; GDH-TPI counter-1: inactive; Mtb bLac sens: inactive; Mtb FBA inh: 107; RecA intein inh: inactive; Mtb FBA inh conf: 33; GDH-TPI counter-2: 31

How did CC(C)N(C(=O)[C@H]1C[C@H](CC(=O)NCCN2CCOCC2)C(=O)N2CCc3c([nH]c4cc(-c5ccco5)ccc34)[C@]12C)C(C)C do in these assays?
GDH-TPI counter-1: inactive; Mtb FBA inh: 35.8; Mtb FBA inh conf: 150.5; GDH-TPI counter-2: 123.9

What do the screens show for `O=[N+]([O-])c1ccc(Oc2ccc(/C=N/O)cc2)nc1`?
Mtb UGM inh: inactive; GDH-TPI counter-1: inactive; Mtb bLac sens: inactive; Mtb FBA inh: inactive; Rv3671c protease: inactive

What do the screens show for `COc1ccc(NC(=S)N(C(C)C)C2CCN(C(C)C)CC2)cc1Cl`?
Mtb UGM inh: inactive; Mtb bLac sens: inactive; Rv3671c protease: inactive; RecA intein inh: inactive

How did O=C(NC1CCCCC1)c1cc(S(=O)(=O)N2CCCC2)ccc1Cl do in these assays?
Mtb UGM inh: inactive; GDH-TPI counter-1: inactive; Mtb bLac sens: inactive; Mtb FBA inh: 104; Rv3671c protease: inactive; RecA intein inh: inactive; Mtb FBA inh conf: 77; GDH-TPI counter-2: 58

How did CCOc1c2ccc(C(=O)N[C@H](C)C3CCCCC3)cc2nn1CC do in these assays?
Mtb UGM inh: inactive; GDH-TPI counter-1: inactive; Mtb bLac sens: inactive; Mtb FBA inh: 64; Rv3671c protease: inactive; RecA intein inh: inactive; Mtb FBA inh conf: 53; GDH-TPI counter-2: 45

What do the screens show for `Nc1ccccc1C(=O)NC1CCCNC1=O` (configuration not stated)?
Mtb UGM inh: inactive; GDH-TPI counter-1: inactive; Mtb bLac sens: inactive; Mtb FBA inh: 61.4; Rv3671c protease: inactive; RecA intein inh: inactive; Mtb FBA inh conf: active; GDH-TPI counter-2: active

What do the screens show for `COc1ccc(-c2nc(C#N)c(NCCc3ccccc3)o2)cc1OC`?
Mtb UGM inh: inactive; GDH-TPI counter-1: inactive; Mtb bLac sens: inactive; Mtb FBA inh: 102; Rv3671c protease: inactive; RecA intein inh: inactive; Mtb FBA inh conf: active; GDH-TPI counter-2: active

How did COc1cc2ccnc(C=O)c2cc1OC do in these assays?
GDH-TPI counter-1: inactive; Mtb FBA inh: inactive

How did COc1ccc(N2CCN(c3nc4c(C)cccn4c(=O)c3/C=C(\C#N)C(N)=O)CC2)cc1 do in these assays?
Mtb UGM inh: inactive; GDH-TPI counter-1: inactive; Mtb bLac sens: inactive; Mtb FBA inh: 32; Rv3671c protease: inactive; RecA intein inh: inactive; Mtb FBA inh conf: inactive; GDH-TPI counter-2: inactive

Results for O=c1ccc2cc(OC3O[C@H](CO)[C@@H](O)[C@H](O)[C@H]3O)c(O)cc2o1 (some centres not stated) ?
Mtb UGM inh: inactive; GDH-TPI counter-1: inactive; Mtb bLac sens: inactive; Rv3671c protease: inactive

How did COc1ccccc1OCc1nnc(SCC(=O)Nc2ccc(N3CCOCC3)cc2)n1C do in these assays?
Mtb UGM inh: inactive; GDH-TPI counter-1: inactive; Mtb bLac sens: inactive; Mtb FBA inh: inactive; Rv3671c protease: inactive; RecA intein inh: inactive

What do the screens show for `O=S(=O)(N/N=C\c1ccccc1O)c1ccc(Cl)cc1`?
Mtb UGM inh: inactive; GDH-TPI counter-1: inactive; Mtb bLac sens: inactive; Mtb FBA inh: inactive; RecA intein inh: inactive

How did CC(C)OC(=O)c1cc2c(ccn2-c2ccc(F)cc2)n1CC(=O)N1CCN(C(=O)c2ccco2)CC1 do in these assays?
Mtb UGM inh: inactive; GDH-TPI counter-1: inactive; Mtb bLac sens: inactive; Mtb FBA inh: 36; Rv3671c protease: inactive; RecA intein inh: inactive; Mtb FBA inh conf: active; GDH-TPI counter-2: active

How did COc1ccc2c(C)c(CCC(=O)N3C[C@H]4C[C@@H](C3)c3cccc(=O)n3C4)c(=O)oc2c1 do in these assays?
Mtb UGM inh: inactive; GDH-TPI counter-1: inactive; Mtb bLac sens: inactive; Mtb FBA inh: 68; Rv3671c protease: inactive; RecA intein inh: inactive; Mtb FBA inh conf: 118; GDH-TPI counter-2: 128

How did O=C(N/N=C/c1cc2c(cc1[N+](=O)[O-])OCO2)c1ccc2c(c1)OCO2 do in these assays?
Mtb UGM inh: inactive; GDH-TPI counter-1: inactive; Mtb bLac sens: inactive; Mtb FBA inh: inactive; Rv3671c protease: inactive; RecA intein inh: inactive

Results for C=CCn1c2ccccc2c(=O)c2cc(C#CC3(O)CCCCC3)ccc21 ?
Mtb UGM inh: inactive; GDH-TPI counter-1: inactive; Mtb bLac sens: inactive; Mtb FBA inh: 65; Rv3671c protease: inactive; RecA intein inh: inactive; Mtb FBA inh conf: 134; GDH-TPI counter-2: 108

How did O=C(NC1CCCN(Cc2ccc(Cl)cc2)C1)c1cnc2ccccn2c1=O (configuration not stated) do in these assays?
Mtb UGM inh: inactive; GDH-TPI counter-1: inactive; Mtb bLac sens: inactive; Mtb FBA inh: 55; Rv3671c protease: inactive; RecA intein inh: inactive; Mtb FBA inh conf: 118; GDH-TPI counter-2: 82

How did OCCCNc1cc(-c2ccccc2)nc2cc(-c3ccc(F)cc3)nn12 do in these assays?
Mtb UGM inh: inactive; GDH-TPI counter-1: inactive; Mtb bLac sens: inactive; Mtb FBA inh: 59; Rv3671c protease: inactive; RecA intein inh: inactive; Mtb FBA inh conf: 102; GDH-TPI counter-2: 77

Results for CC[C@@]1(C(=O)OC)N[C@H](CN(C)C(=O)Nc2ccc(Cl)cc2)[C@@H]2C(=O)N(Cc3ccccc3)C(=O)[C@@H]21 ?
Mtb UGM inh: inactive; GDH-TPI counter-1: inactive; Mtb bLac sens: inactive; Mtb FBA inh: inactive; Rv3671c protease: inactive

Results for COc1ccc(C2CC(c3cccs3)=NN2c2ccc(C=O)cc2)cc1 (configuration not stated) ?
Mtb UGM inh: inactive; Mtb bLac sens: inactive; Rv3671c protease: inactive; RecA intein inh: inactive

How did Cc1nc2c3cnn(-c4ccc(C)c(C)c4)c3ncn2n1 do in these assays?
Mtb UGM inh: inactive; GDH-TPI counter-1: inactive; Mtb bLac sens: inactive; Mtb FBA inh: 38; Rv3671c protease: inactive; RecA intein inh: inactive; Mtb FBA inh conf: 119; GDH-TPI counter-2: 96

How did Cc1c(N2C(=O)CSC2c2ccccc2)c(=O)n(-c2ccccc2)n1C (configuration not stated) do in these assays?
Mtb UGM inh: inactive; GDH-TPI counter-1: inactive; Mtb bLac sens: inactive; Mtb FBA inh: inactive; Rv3671c protease: inactive; RecA intein inh: inactive

How did O=C(Nc1ccc2oc(-c3cccnc3)nc2c1)c1cccnc1 do in these assays?
Mtb UGM inh: inactive; GDH-TPI counter-1: inactive; Mtb bLac sens: inactive; Mtb FBA inh: inactive; Rv3671c protease: inactive
